These compounds were tested against Dickkopf-related protein 1 (Homo sapiens) (UniProt O94907) (assay: small molecules binding DKK1 protein – biochemical, small-molecule microarray, 635 nm fluorescence scan, primary screen (AID 1106;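 also: score merges emission near 667 nm with signal to noise over three replicate slides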)). Conditions: higher = more signal.
Sequence of Dickkopf-related protein 1 (Homo sapiens) (O94907 whole entry, looked up): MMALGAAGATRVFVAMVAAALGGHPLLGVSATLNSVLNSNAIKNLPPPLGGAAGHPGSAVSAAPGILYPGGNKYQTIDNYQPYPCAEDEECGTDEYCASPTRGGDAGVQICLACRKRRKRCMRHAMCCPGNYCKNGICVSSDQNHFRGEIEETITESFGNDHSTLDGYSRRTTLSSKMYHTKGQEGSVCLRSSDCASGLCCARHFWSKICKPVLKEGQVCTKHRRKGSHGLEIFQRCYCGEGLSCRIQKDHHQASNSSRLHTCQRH

Compound | composite z-score
CCCCC(=C=CC[C@@H](O)c1ccccc1OCCO)CCO | -0.382
COc1ccc(C(O)C2C=CC3C(=O)NC(=O)C3N2Nc2ccccn2)c2ccccc12 (stereo unspecified) | 0.378
COc1cc(CO)cc(I)c1O[C@H]1C=C(C(=O)NCCO)C[C@@H](N(CCN2CCOCC2)C(=O)C2CCOC2)[C@@H]1O (stereo partly specified) | 0.507
COC(=O)[C@@]1(Cc2ccc(F)cc2)[C@H]2c3cc(C(=O)N(C)C)n(Cc4ccc(S(C)(=O)=O)cc4)c3C[C@H]2CN1C(=O)c1ccccc1 | -0.0071
CC(=O)n1cc(C(O)C2C=CC3C(=O)N(C)C(=O)C3N2Nc2ccccc2)c2ccccc21 (stereo unspecified) | 1.02
O=C1O[C@H](c2ccccc2)[C@H](c2ccccc2)N2[C@H]1[C@@H](C(=O)NC[C@H](O)c1ccccc1)[C@]1(C(=O)Nc3ccccc31)[C@H]2c1ccc(OCCO)cc1 | 0.289
C=C(CCCC)C(=O)CC[C@H](OC(C)=O)c1cccc(OCCO)c1 | -0.759
COCCOC(=O)N1C(=O)[C@@]2(c3cc(C#CC4=CCCCC4)ccc31)[C@H](C(=O)Nc1nc3ccccc3s1)[C@H]1C(=O)O[C@H](c3ccccc3)[C@H](c3ccccc3)N1[C@@H]2c1ccccc1OCCO | 0.785
CN1C(=O)C2C=CC(C(O)c3cc(C(F)(F)F)cc(C(F)(F)F)c3)N(N3CCCCC3)C2C1=O (stereo unspecified) | -0.722
CN(C)C(=O)[C@@]1(Cc2ccccc2)N=C(c2ccc(OCCCO)cc2)O[C@H]1c1ccccc1N=[N+]=[N-] | -0.237
[N-]=[N+]=NCc1ccccc1[C@@H]1OC(c2ccc(OCCCO)cc2)=N[C@]1(CCS(=O)(=O)c1ccccc1)C(=O)NCc1ccccc1 | 0.494
CCOC(=O)[C@H]1C/C=C/C[C@H](C(=O)OCC)C(=O)O[C@H]2[C@@H](OC)O[C@H](CO)[C@@H](OC(=O)Nc3ccc(C#N)cc3)[C@@H]2OC1=O | -0.255
C#CCN(Cc1ccccc1Br)C(/C=C/c1ccccc1)CO (stereo unspecified) | -0.0455
CC(C)[C@@H](CO)NC(=O)[C@H]1[C@@H](c2ccccc2)N(c2ccccc2)O[C@@H]1C | 0.227
[N-]=[N+]=Nc1ccccc1C[C@]1(C(=O)NCC(O)CO)N=C(c2ccc(OCCCO)cc2)O[C@H]1c1ccccc1N=[N+]=[N-] (stereo partly specified) | -1.12
C=CC[C@]1(C(=O)NCCCOC)N=C(c2ccc(OCCCO)cc2)O[C@H]1c1ccccc1N=[N+]=[N-] | -0.516
C=CCOC(=O)[C@H]1[C@@H]2C(=O)O[C@@H](c3ccccc3)[C@@H](c3ccccc3)N2[C@@H](c2ccc(OCCOC(=O)[C@H]3C[C@H]4C(=O)N5CCC[C@H]5C(=O)N4[C@H]3c3ccc(O)cc3)cc2)[C@]12C(=O)Nc1ccccc12 | 1.81
CN(C)CCCCCCNC(=O)[C@@H]1C[C@@H]2C(=O)N[C@@H](CCCCN)C(=O)N2[C@@H]1c1cccc(OCCO)c1 | 2.13

Compound | composite z-score
COCCOC(=O)N1C(=O)[C@@]2(c3cc(C#Cc4ccc(OC)cc4)ccc31)[C@H](C(N)=O)[C@H]1C(=O)O[C@H](c3ccccc3)[C@H](c3ccccc3)N1[C@@H]2c1ccccc1OCCO | 0.705
CCOC(=O)[C@H]1C/C=C/C[C@H](C(=O)OCC)C(=O)O[C@H]2[C@@H](OC)O[C@H](CO)[C@@H](OC(=O)Nc3cccc(F)c3)[C@@H]2OC1=O | 0.254
CN1C(=O)C2C=CC(C(O)C3CC=CCC3)N(NC(=O)OC(C)(C)C)C2C1=O (stereo unspecified) | 0.347
COc1ccc(CCNC(=O)[C@@]2(Sc3ccc(C)cc3)CC(=O)N(C3CCCCC3)[C@@H]2c2ccc(CO)cc2I)cc1 | 0.0743
COc1ccc(CCNC(=O)[C@@H]2c3ccccc3C(=O)N(C3Cc4ccccc4C3)[C@H]2c2ccc(CO)cc2)cc1 | -0.337
CO[C@H]1O[C@H](CO)[C@@H](OC(=O)Nc2ccc(Br)cc2)[C@H](OC(=O)c2cc3ccccc3[nH]2)[C@H]1OC(=O)c1cc2ccccc2[nH]1 | 0.0104
C=CCOC(=O)[C@H]1[C@@H]2C(=O)O[C@@H](c3ccccc3)[C@@H](c3ccccc3)N2[C@@H](c2ccc(OCCOC(=O)[C@H]3C[C@H]4C(=O)N[C@@H](CC(C)C)C(=O)N4[C@H]3c3ccc(O)cc3)cc2)[C@]12C(=O)Nc1ccc(I)cc12 | 1.23
O=C(NCC(F)(F)F)[C@@H]1c2ccccc2C(=O)N(C2CCCCC2)[C@H]1c1ccc(CO)cc1 | -0.783
CCCC=C(CCC)[C@@H](NC(=O)Oc1ccc(F)cc1)c1ccc(C(=O)OC)cc1 | -0.284
COC(=O)c1c(CC[C@@H](CO)NC(=O)N2CCC[C@H]2Cn2cc(-c3ccccn3)nn2)oc(C(C)=O)c1C(=O)OC | -0.17
CC(C)(C)OC(=O)CC[C@]1(C(=O)O)N=C(c2ccc(OCCCO)cc2)O[C@H]1c1ccccc1N=[N+]=[N-] | 0.0608
COC(=O)C(CC#Cc1ccc2c(c1)[C@]1(C(=O)N2)[C@H](C(=O)O)[C@H]2C(=O)O[C@H](c3ccccc3)[C@H](c3ccccc3)N2[C@@H]1c1ccc(O)cc1)C(=O)OC | -0.685
COCCOC(=O)N1C(=O)[C@@]2(c3cc(C#Cc4ccc(OC)cc4)ccc31)[C@H](c1ccc(O)cc1)N1[C@H](c3ccccc3)[C@H](c3ccccc3)OC(=O)[C@H]1[C@@H]2C(=O)NC[C@H](O)c1ccccc1 | 0.811
CN1C(=O)C2C=CC(C(O)c3cccs3)N(Nc3ccccc3)C2C1=O (stereo unspecified) | -0.0478
CC(C)(C)OC(=O)CC[C@@]1(C(=O)NCC(O)CO)N=C(c2ccc(OCCCO)cc2)O[C@@H]1c1ccccc1N=[N+]=[N-] (stereo partly specified) | 0.311
C[C@@H]1ON(c2cccc(C(=O)OC(C)(C)C)c2)[C@H](c2ccc(Br)cc2)[C@H]1C(=O)N1C(=O)OC[C@H]1Cc1ccccc1 | 0.693
COc1ccc(C(=O)Nc2ccc(CN3C(=O)[C@@]4(O[C@@H](CCn5cc([C@H](O)c6ccccc6)nn5)[C@H]([Si](C)(C)c5ccc(OC)cc5)[C@H]4C)c4ccccc43)cc2)cc1 | -0.347
CC(C)c1ccc(NN2C(C(O)c3cc(C(F)(F)F)cc(C(F)(F)F)c3)C=CC3C(=O)N(c4ccccc4)C(=O)C32)cc1 (stereo unspecified) | -0.551

Source: PubChem BioAssay
